# High-throughput results from PubChem BioAssay.
# ALOX12 inh: ALOX12 (human) lipoxygenase inhibition; P18054; purified 12hLO, xylenol orange hydroperoxide absorbance; Potency, µM (doses to about 108 µM), inactives show top-dose activity change, negative = inhibition, most hits filed as inhibitors; actives 1.1% (n = 580,000); AID 1671190; also: % is scaled to controls: 0 for no effect and ±100 for the full control effect
#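 Hydroperoxide product was detected by ferrous iron/xylenol orange as the 573 to 405 nm absorbance ratio. Arachidonic acid at 40 uM (final) was turned over for 30 min at room temperature by 150 nM human 12hLO, pH 7.0 Hepes buffer, after 15 min compound preincubation.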
# HP1b chromo inh: inhibitors of HP1-beta chromodomain binding to methylated histone tails. actives 0.56% (n = 390,000). P83916. AID 540317. Potency, µM (doses to about 114 µM), for the others: at the highest dose activity change, negative = inhibition, hits mostly inhibitors. AlphaScreen HP1-beta / biotin-H3K9me3 peptide binding; also: nearly all actives have a fitted effect of over 70% in size
# Target sequence (P83916 whole entry, looked up): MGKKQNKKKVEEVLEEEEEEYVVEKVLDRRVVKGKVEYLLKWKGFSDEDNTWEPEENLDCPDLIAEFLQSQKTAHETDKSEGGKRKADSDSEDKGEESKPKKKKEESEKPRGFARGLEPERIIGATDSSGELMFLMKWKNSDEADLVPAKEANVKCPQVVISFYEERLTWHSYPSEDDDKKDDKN
#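 Compound inhibition of the preformed complex between 50 nM HP1-beta and 50 nM biotinylated H3K9me3 peptide was read by AlphaScreen. Buffer was PBS pH 7.4 with 0.01% Tween-20. Incubations ran 30 min at room temperature, with 10 ug/mL donor/acceptor beads.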
# G9a block: inhibitors of human histone lysine methyltransferase G9a | G9a H3K9 monomethylation, AlphaScreen, 2 h | Potency, µM (series often up to 102 µM), without a hit: top-dose activity, negative = inhibition, most hits filed as inhibitors | actives 8.8% (n = 350,000) | AID 504332; also: % is scaled to controls: 0 for no effect and ±100 for the full control effect; nearly all actives have a fitted effect of over 75% in size
# Target sequence (Q96KQ7 913-1193 limits assumed): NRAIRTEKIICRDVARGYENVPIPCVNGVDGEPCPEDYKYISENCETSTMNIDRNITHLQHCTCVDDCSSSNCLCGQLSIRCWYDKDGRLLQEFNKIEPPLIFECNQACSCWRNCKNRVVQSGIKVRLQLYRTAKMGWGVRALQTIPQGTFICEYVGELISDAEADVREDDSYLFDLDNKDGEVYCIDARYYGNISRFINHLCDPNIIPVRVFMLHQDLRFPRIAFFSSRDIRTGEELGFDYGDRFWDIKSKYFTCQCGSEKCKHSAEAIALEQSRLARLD
#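 Signal arises when biotinylated H3K9 peptide, once monomethylated, bridges streptavidin donor and antibody-captured acceptor beads. Enzyme at 20 nM was preincubated 15 min with test compounds; peptide 500 nM and SAM 20 uM then reacted for 2 h.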
# Sfp PPTase inh: Sfp phosphopantetheinyl transferase inhibition; Q9F4F7; Biochemical Sfp PPTase activity, qHTS; Potency, µM, for inactives: largest response in the series, negative = inhibition, most hits filed as inhibitors; actives 3.5% (n = 310,000); AID 1490;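 also: the enzyme is Sfp with the accession as filed and its product quenches rhodamine fluorescence; 0% = enzyme reaction without inhibitor and -100% = no enzyme wells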
#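 Step 1, compound plus 15 nM Sfp-PPTase, 15 min, room temperature. Step 2, add rhodamine-CoA (5 uM) and BHQ-2-YbbR (12.5 uM). Step 3, read 525/598 nm fluorescence at 0 and 30 min.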
# JMJD2A Tudor inh: JMJD2A Tudor domain (human) inhibition | AID 504339 | AlphaScreen JMJD2A-Tudor / H3K4me3 peptide binding | actives 4.4% (n = 390,000) | Potency, µM (doses to about 114 µM), without a hit: at the highest dose activity change, negative = inhibition, most hits filed as inhibitors; also: % is scaled to controls: 0 for no effect and ±100 for the full control effect; nearly all actives have a fitted effect of over 50% in size
# BAZ2B block: blocks human BAZ2B; Q9UIF8; AlphaScreen BAZ2B-H3K14Ac peptide displacement; Potency, µM (series often up to 114 µM), inactives show at the top dose activity change, negative = inhibition, most hits filed as inhibitors; actives 4.4% (n = 360,000); also: % is scaled to controls: 0 for no effect and ±100 for the full control effect; nearly all actives have a fitted effect of over 60% in size
#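 Inhibition is scored as reduced AlphaScreen emission. The BAZ2B/b-H3(5-23)K14Ac complex (50 nM each) in PBS pH 7.4, 0.01% Tween-20 meets compound (up to 110 uM) for 30 min at RT before bead addition.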
# Numbers without * were called inactive; u = inconclusive; x = not tested or not shown; ! = repeats disagree; [ ] = dose if it differs, or a comment. An excerpt weighted towards active compounds, which were near 8.7% of everything screened. Calls follow the shape of the dose curve; as a rule, active = well fitted curve in the direction sought with a large enough effect; inconclusive = small, poorly fitted or top-dose-only effect, or another doubt; inactive = no such curve, though single readings can be large; an effect the other way counts as inactive or inconclusive. Potency is read from the fitted curve at half-maximal effect.
SMILES,ALOX12 inh,HP1b chromo inh,G9a block,Sfp PPTase inh,JMJD2A Tudor inh,BAZ2B block
COc1cc(NC(=S)NCCCN2CCOCC2)cc(OC)c1OC,-9%,20%,1%,9%,-9%,-8%
O=C(c1ccco1)N1CCN(CCCCOc2ccc(F)cc2)CC1,32µM*,24%,u,0%,-9%,-30%
COc1ccc(-c2cc(OC(=O)c3cccc(Cl)c3)c3c(C)oc(C)c3c(=O)c2)cc1OC,u,-17%,u,x,u,50µM*
Cn1c(=O)[nH]c(=O)c2c1nc(NCCc1ccccc1)n2Cc1cccc2ccccc12,-16%,x,x,x,x,x
CC(=O)c1cc(CN2CCCC(C(=O)c3cccc(OC(C)C)c3)C2)cs1 (stereo unspecified),30%,x,x,x,x,x
COc1ccc(-c2nc(CS(=O)CC(=O)NC3CCCC(C)C3C)c(C)o2)cc1OC (stereo unspecified),-14%,27%,56µM*,-2%,-5%,-4%
O=[N+]([O-])c1cc(C(F)(F)F)cc([N+](=O)[O-])c1Sc1n[nH]c(C(F)(F)F)n1,-23%,43%,x,56µM*,50µM*,-35%
COC(=O)N=Nc1c(O)n(Cc2ccccc2)c2ccccc12,4%,3%,15%,-16%,-18%,-21%
Cc1ccc(CN=Cc2[nH]c3ccc(Br)c(Cl)c3c2O)cc1,u,45µM*,28µM*,u,50µM*,u
Oc1c(C(c2ccc(F)cc2)N2CCc3ccccc3C2)sc2ncnn12 (stereo unspecified),-16%,22%,7.9µM*,-12%,u,10%
COc1ccc(-c2cc(N3CCCN(C(=O)c4cc5ccccc5[nH]4)CC3)n[nH]2)cc1,5%,x,x,x,x,x
CCOC(=O)CSc1nc2sc3c(c2c(=O)[nH]1)CC(C)(CC)OC3 (stereo unspecified),u,23%,32µM*,4%,-7%,4%
CC1CCc2cc(F)ccc2N1C(=O)CN1C(=O)c2ccccc2C1=O (stereo unspecified),0%,22%,4%[59 µM],10%,2%,4%
COc1ccc(-c2nc(C3CN(C(=O)Nc4cccc(F)c4)C3)no2)cc1,53%,x,x,x,x,x
CC(C)CC(=O)Nc1nc2nc(-c3ccccc3)cc(=O)n2[nH]1,0%,26%,u,x,u,50µM*
COc1ccc(-c2csc(NC(=O)c3ccco3)n2)cc1,9%,23%,14µM*,-14%,-21%,u
CCOc1cc(C(=O)NCC(c2ccc(N(C)C)cc2)N2CCOCC2)cc(OCC)c1OCC (stereo unspecified),-2%,8%,-16%[12.7 µM],x,-25%,-36%
Cc1nc2ccccc2c(=O)n1/N=C/c1ccccc1O,35%,36%,x,-6%,-12%,-7%
CC(=O)Nc1cc2c(=O)n(Cc3ccccc3)c(C)nc2cc1N1CCOCC1,14µM*,20%,50µM*,10%,-17%,u
CNC(=O)[C@H]1C[C@H](Oc2ccccc2)CN1C(=O)CCc1c[nH]c2ccccc12,13%,x,x,x,x,x
CCOC(=O)c1c(CN2CCCCC2)n(C)c2cc(Br)c(O)c(CN(C)C)c12,x,1%,35µM*,-12%,-36%,-4%
C[C@H](NC(=O)[C@@H]1Cc2ccccc2CN1C(=O)OC(C)(C)C)C(=O)Nc1ccc2c(c1)OCCO2,8%,x,x,x,x,x
COCc1nc(-c2ccc(OC3CCN(Cc4ccc(C(F)(F)F)cc4)C3)cc2)no1 (stereo unspecified),50%,x,x,x,x,x
Cc1ccccc1NC(=S)N(CCc1c(C)[nH]c2ccc(F)cc12)Cc1cccnc1,3%,-7%,56µM*,8%,u,x
O=C(O)CCCC(=O)Nc1ccc(OCc2nc3ccccc3s2)cc1,u,u,3.2µM*,8.9µM*,u,u
SMILES,ALOX12 inh,HP1b chromo inh,G9a block,Sfp PPTase inh,JMJD2A Tudor inh,BAZ2B block
COc1ccc(-c2cc(-c3ccc4cn[nH]c4c3)cn3cncc23)cc1,8.9µM*,x,x,x,x,x
O=C(C1CCCC1)N1CCC(Oc2cccc(F)c2)C1 (stereo unspecified),2%,x,x,x,x,x
COC(=O)c1c(NC(=O)CC2Nc3cc(C)c(C)cc3NC2=O)sc(C)c1C (stereo unspecified),x,30%,20µM*,56µM*,-12%,0%
CCCSc1nc(-c2ccccc2)[nH]c1S(=O)(=O)c1ccc(C)cc1,u,40%,13µM*,x,-30%,-38%
Cn1c(=O)c2cc(S(=O)(=O)NC(C(=O)NCc3cccnc3)c3ccccc3)ccc2n(C)c1=O (stereo unspecified),9%,16%,-5%,33%,-24%,u
Cc1cc(C)c(/C=C/C(=O)Nc2sccc2C#N)cc1C,47%,x,x,x,x,x
O=C(Cc1cccc(F)c1)NCCC1CCN(C(=O)Nc2ccc(F)cc2F)CC1,31%,x,x,x,x,x
Cc1nc2ccc(C(=O)OC(C)C(=O)NC3CC3)cc2nc1C (stereo unspecified),15%,x,x,x,x,x
COc1ccc(CNc2ccccc2SC)cc1OC,u,16%,10µM*,56µM*,79µM*,u
NS(=O)(=O)c1ccc(NC(=S)NC2CCCC2)cc1,u,29%,8.9µM*,10µM*,6%,-5%
Cc1ccc(NCC(=O)Nc2ccc(Br)cc2)cc1C,238%,37%,56µM*,15%,-15%,u
COc1cccc(NC(=O)CN(C)CC(=O)NCc2ccco2)c1,-16%,24%,12%[12.7 µM],x,-10%,7%
CCOc1ccc(N2C(=O)CC(SCCN)C2=O)cc1 (stereo unspecified),0%,23%,18µM*,u,-29%,-32%
COc1ccccc1CN1CCC2(CC1)CCN(C(=O)c1ccco1)CC2,-6%[57.4 µM],x,-6%[12.7 µM],2%,x,x
COc1ccc(/C=C/C(=O)Oc2ccc3oc4ccccc4c3c2)cc1OC,4%,x,x,x,x,x
